From PubChem BioAssay (Tox21)
“And” between values parts separate entries of the source, which are not always exact repeats. Equal entries are not always repeated. Records with an inconclusive call do not appear. The source made the active and inactive calls. Unless noted, the call rests on the fitted dose curve.

How the values were obtained:
[1] = target: Estrogen receptor beta (Homo sapiens) (UniProt Q92731); experiment: qHTS assay to identify small molecule agonists of the estrogen receptor beta (ER-beta) signaling pathway (AID 1259377; active means well fitted activation curve with a large enough effect in the signal ratio in the repeat runs, not every such curve was filed as active; the % refers to the signal ratio)
How it was run: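 Beta-lactamase reporter readout: fluorescence of LiveBLAzer B/G FRET substrate after 2 h at room temperature, following 16 h compound treatment of ER-beta-UAS-bla HEK293T cells at 37C in 2% charcoal-stripped FBS medium.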

[2] = qHTS assay to identify small molecule agonists of the androgen receptor (AR) signaling pathway in the presence of an antagonist - cell viability counter screen (AID 1259379; active means well fitted curve in the direction sought with a large enough effect in the repeat runs; an effect the other way counts as inactive or inconclusive; further: nearly all actives have a fitted effect of over 25% in size; further: potency means the concentration at half of the fitted maximal effect)
How it was run: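 MDA-kb2 viability measured by CellTiter-Fluor fluorescence in the same wells as the luciferase signal; nilutamide 3.0uM final; 15-point compound titration; 16 hr at 37C.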

[3] = qHTS assay to identify small molecule agonists of the estrogen receptor beta (ER-beta) signaling pathway - cell viability counter screen (AID 1259380; active means well fitted curve in the direction sought with a large enough effect in the repeat runs; an effect the other way counts as inactive or inconclusive; further: nearly all actives have a fitted effect of over 30% in size; further: potency means the concentration at half of the fitted maximal effect)
How it was run: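 Measured: luminescence from CellTiter-Glo after 30 min at room temperature, added to wells already read for the LiveBLAzer FRET reporter (2 hr substrate); ER-beta-UAS-bla HEK293T cells had 16 hr compound treatment at 37C, 5% CO2.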

[4] = qHTS assay to identify small molecule antagonists of the estrogen receptor beta (ER-beta) signaling pathway - cell viability counter screen (AID 1259382; active means well fitted curve in the direction sought with a large enough effect in the repeat runs; an effect the other way counts as inactive or inconclusive; further: nearly all actives have a fitted effect of over 55% in size; further: potency means the concentration at half of the fitted maximal effect)
How it was run: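 Readout: luminescence, CellTiter-Glo, same wells as bla assay. System: ER-beta-UAS-bla GripTite HEK293T, 2% charcoal-stripped FBS. Exposure: compounds plus 1nM 17-beta-estradiol, 16 hr, 37C.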

[5] = target: Estrogen receptor (Homo sapiens) (UniProt P03372); experiment: qHTS assay to identify small molecule agonists of the estrogen receptor alpha (ER-alpha) signaling pathway in the presence of an antagonist (AID 1259383); further: top concentration of the series differs between compounds; nearly all actives have a fitted effect of over 15% in size
How it was run: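 Quantitative HTS confirmation: compounds titrated at 15 concentrations onto estrogen-deprived VM7Luc4E2 cells carrying a four-ERE luciferase construct, with ICI-182,780 present at 10.0nM final. Signal is luminescence after 22hr exposure.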

[6] = qHTS assay to identify small molecule agonists or antagonists of the thyroid stimulating hormone receptor (TSHR) signaling pathway - wild type cell line counter screen (AID 1259384)
How it was run: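 Wild-type Hek293 cells, 800/well, 18 h at 37C, then compound with Ro20-1724 for 30 min RT. cAMP by HTRF (cAMP-d2/anti-cAMP cryptate), 1 h RT, fluorescence read. 15 concentrations, triplicates.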

[7] = target: Thyrotropin receptor (Homo sapiens) (UniProt P16473); experiment: qHTS assay to identify small molecule antagonists of the thyroid stimulating hormone receptor (TSHR) signaling pathway (AID 1259385); further: nearly all actives have a fitted effect of over 20% in size
How it was run: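 TSHR-HEK293 cells (800/well) plated 18 h, then compounds with Ro20-1724 and TSH at 1.5 ng/mL final, 30 min at room temperature. cAMP quantified by HTRF (cAMP-d2/anti-cAMP-cryptate, 1 h); 15 concentrations in triplicate.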

[8] = target: Estrogen receptor beta (Homo sapiens) (UniProt Q92731); experiment: qHTS assay to identify small molecule antagonists of the estrogen receptor beta (ER-beta) signaling pathway (AID 1259378; active means well fitted inhibition curve with a large enough effect in the signal ratio in the repeat runs, not every such curve was filed as active; the % refers to the signal ratio; further: potency means the concentration at half of the fitted maximal effect)
How it was run: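 ER-beta-UAS-bla HEK293T cells in 2% charcoal-stripped FBS medium treated with compound plus 1nM final 17-beta-estradiol for 16 hr at 37C. Beta-lactamase reporter read by FRET substrate fluorescence after 2 hours at room temperature.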

[9] = target: Androgen receptor (Homo sapiens) (UniProt P10275); experiment: qHTS assay to identify small molecule agonists of the androgen receptor (AR) signaling pathway in the presence of an antagonist (AID 1259381); further: nearly all actives have a fitted effect of over 15% in size; further: potency means the concentration at half of the fitted maximal effect
How it was run: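 Luminescent ONE-Glo read, 30min at room temperature, follows 16hr compound exposure (15 concentrations) of MDA-kb2 cells at 37C, 0% CO2, with nilutamide added at 3.0uM final.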

Measured: Potency

Sequence of Androgen receptor (Homo sapiens) (P10275 whole entry, looked up): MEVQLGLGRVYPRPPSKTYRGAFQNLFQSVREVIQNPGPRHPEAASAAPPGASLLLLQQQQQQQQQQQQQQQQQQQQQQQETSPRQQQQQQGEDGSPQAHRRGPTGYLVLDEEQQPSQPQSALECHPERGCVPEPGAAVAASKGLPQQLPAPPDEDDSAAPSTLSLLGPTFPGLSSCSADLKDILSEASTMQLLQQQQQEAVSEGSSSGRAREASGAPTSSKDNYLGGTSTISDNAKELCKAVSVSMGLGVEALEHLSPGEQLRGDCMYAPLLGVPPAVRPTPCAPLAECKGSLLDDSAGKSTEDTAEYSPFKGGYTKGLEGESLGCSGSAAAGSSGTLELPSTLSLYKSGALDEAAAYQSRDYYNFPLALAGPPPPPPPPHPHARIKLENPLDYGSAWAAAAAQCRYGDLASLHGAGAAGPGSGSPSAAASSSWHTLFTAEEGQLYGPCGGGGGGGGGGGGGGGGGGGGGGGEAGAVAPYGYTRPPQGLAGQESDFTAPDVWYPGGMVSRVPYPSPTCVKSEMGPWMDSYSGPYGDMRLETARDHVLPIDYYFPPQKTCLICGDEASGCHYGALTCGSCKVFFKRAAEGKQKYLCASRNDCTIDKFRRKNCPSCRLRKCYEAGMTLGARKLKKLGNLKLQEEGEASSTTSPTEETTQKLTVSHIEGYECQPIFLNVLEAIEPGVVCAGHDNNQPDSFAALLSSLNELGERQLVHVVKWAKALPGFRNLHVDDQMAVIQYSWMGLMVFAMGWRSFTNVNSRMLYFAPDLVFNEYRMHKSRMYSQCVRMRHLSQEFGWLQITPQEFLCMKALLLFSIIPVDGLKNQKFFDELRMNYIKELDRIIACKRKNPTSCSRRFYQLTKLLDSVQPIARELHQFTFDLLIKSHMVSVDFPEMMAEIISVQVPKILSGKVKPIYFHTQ
Sequence of Estrogen receptor beta (Homo sapiens) (Q92731 whole entry, looked up): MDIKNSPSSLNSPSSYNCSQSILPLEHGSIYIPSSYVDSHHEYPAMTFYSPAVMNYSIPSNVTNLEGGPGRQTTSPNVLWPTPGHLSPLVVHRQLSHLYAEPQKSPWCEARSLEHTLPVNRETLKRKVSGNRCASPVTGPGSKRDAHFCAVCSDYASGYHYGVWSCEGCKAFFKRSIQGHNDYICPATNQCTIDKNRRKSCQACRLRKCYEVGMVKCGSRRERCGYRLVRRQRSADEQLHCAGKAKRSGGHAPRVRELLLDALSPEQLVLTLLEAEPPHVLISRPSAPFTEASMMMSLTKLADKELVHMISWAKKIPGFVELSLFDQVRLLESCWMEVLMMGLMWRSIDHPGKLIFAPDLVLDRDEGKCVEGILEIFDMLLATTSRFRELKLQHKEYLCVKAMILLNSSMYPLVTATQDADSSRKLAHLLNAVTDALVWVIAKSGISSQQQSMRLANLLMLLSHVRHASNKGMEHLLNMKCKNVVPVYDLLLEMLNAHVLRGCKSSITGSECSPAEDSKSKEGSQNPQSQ
Sequence of Estrogen receptor (Homo sapiens) (P03372 whole entry, looked up): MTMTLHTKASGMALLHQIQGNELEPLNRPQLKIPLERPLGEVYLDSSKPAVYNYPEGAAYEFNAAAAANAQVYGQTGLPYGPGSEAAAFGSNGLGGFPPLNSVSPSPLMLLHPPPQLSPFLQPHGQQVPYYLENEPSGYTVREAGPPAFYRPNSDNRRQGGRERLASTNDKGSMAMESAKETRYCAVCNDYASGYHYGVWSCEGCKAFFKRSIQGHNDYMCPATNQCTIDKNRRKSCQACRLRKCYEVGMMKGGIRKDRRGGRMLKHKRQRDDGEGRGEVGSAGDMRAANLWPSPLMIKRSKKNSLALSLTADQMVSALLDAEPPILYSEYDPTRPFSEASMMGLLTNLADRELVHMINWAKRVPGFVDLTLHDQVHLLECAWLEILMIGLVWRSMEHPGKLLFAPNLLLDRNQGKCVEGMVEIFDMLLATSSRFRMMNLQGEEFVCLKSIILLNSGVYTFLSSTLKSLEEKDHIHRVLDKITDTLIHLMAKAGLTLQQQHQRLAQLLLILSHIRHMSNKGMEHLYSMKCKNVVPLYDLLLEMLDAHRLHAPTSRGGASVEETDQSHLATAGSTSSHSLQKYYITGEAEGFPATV
Sequence of Thyrotropin receptor (Homo sapiens) (P16473 whole entry, looked up): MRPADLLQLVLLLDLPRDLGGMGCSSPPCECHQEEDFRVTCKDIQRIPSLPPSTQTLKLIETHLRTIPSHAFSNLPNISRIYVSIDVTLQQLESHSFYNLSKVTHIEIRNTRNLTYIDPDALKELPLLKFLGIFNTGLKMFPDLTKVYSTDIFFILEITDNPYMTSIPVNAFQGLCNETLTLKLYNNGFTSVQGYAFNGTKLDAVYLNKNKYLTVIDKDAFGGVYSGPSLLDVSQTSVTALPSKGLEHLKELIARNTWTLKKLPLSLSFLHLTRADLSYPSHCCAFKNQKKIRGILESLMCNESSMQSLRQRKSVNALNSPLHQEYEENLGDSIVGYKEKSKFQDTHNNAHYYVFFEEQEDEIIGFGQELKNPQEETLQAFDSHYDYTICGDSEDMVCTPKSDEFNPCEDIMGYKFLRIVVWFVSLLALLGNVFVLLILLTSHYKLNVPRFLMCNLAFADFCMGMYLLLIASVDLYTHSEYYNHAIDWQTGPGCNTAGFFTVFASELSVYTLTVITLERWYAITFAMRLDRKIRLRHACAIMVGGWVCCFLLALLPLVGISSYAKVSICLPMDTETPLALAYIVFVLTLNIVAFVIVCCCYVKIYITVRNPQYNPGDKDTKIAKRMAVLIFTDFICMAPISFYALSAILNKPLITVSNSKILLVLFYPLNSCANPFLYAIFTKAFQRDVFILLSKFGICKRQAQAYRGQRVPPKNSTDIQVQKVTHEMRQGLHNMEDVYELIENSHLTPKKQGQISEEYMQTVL

CCCN(CCC)c1c([N+](=O)[O-])cc(S(C)(=O)=O)cc1[N+](=O)[O-]
inactive: [1] | [2] | [3] | [4] | [5]

CC(C)(OO)c1ccccc1
inactive: [2] | [3] | [4] | [5] | [6] | [7]

CCOP(=S)(OCC)SCn1nnc2ccccc2c1=O
active: [8] 68.6 µM
inactive: [1] | [4] | [5] | [6] | [7]

Clc1ccc(C(OCCN2CCCCC2)c2ccccc2)cc1 (configuration not stated)
inactive: [1] | [8] | [4] | [5] | [6] | [7]
active: [3] 18.8 µM

CCOC(=O)[C@]1(c2ccccc2)Oc2ccccc2[C@@H]1N
inactive: [1] | [6] | [7]

CCC(COC(=O)c1cc(OC)c(OC)c(OC)c1)(c1ccccc1)N(C)C (configuration not stated)
inactive: [1] | [8] | [2] | [4]

CC(O)(CS(=O)(=O)c1ccc(F)cc1)C(=O)Nc1ccc(C#N)c(C(F)(F)F)c1 (configuration not stated)
active: [3] 31.8 µM | [4] 28.3 µM
inactive: [1] | [2] | [5]

Nc1ccc(N=Nc2ccc(-c3ccc(N=Nc4c(S(=O)(=O)O)cc5cc(S(=O)(=O)O)c(N=Nc6ccccc6)c(O)c5c4N)cc3)cc2)c(N)c1
inactive: [1] | [5]
active: [2] 17.6 µM

CN1C(=O)C(O)N=C(c2ccccc2)c2cc(Cl)ccc21 (configuration not stated)
inactive: [1] | [2] | [4] | [5]

C=CC(=O)OCCCCO
inactive: [1] | [8] | [2] | [4] | [5] | [6] | [7]

Clc1cccc2ccccc12
inactive: [8] | [2] | [4] | [6] | [7]

CS/C(C)=N/OC(=O)N(C)SN(C)C(=O)O/N=C(\C)SC
inactive: [1] | [9] | [4] | [5] | [6]

COC(=O)C(C)N(C(=O)Cc1ccccc1)c1c(C)cccc1C (configuration not stated)
inactive: [2] | [9] | [5] | [7]
active: [3] 61.1 µM

COc1ccc(-c2ccccc2)cc1NNC(=O)OC(C)C
active: [8] 63.7 µM
inactive: [1] | [9] | [5]

COc1nn(CSP(=S)(OC)OC)c(=O)s1
inactive: [2] | [5] | [7]

O=C(CBr)OCc1ccccc1
inactive: [8] | [2] | [3] | [5]

C=CC(=O)NCNC(=O)C=C
inactive: [2] | [5]
active: [9] 48.6 µM

O=C=Nc1ccc(Cl)cc1
inactive: [1] | [8] | [2] | [5]

CN1C[C@H](CNC(=O)OCc2ccccc2)C[C@@H]2c3cccc4c3c(cn4C)C[C@H]21
inactive: [1] | [2] | [5] | [6]

O=[N+]([O-])c1ccc(F)c([N+](=O)[O-])c1
inactive: [1] | [3] | [4] | [5] | [7]
active: [2] 27.6 µM

CC(C)(C)C(O)C(Oc1ccc(Cl)cc1)n1cncn1 (configuration not stated)
inactive: [2] | [4] | [6]

OCCCBr
inactive: [2] | [3] | [4] | [5] | [6] | [7]

O=[N+]([O-])c1cc(C(F)(F)F)cc([N+](=O)[O-])c1Cl
inactive: [5] | [6] | [7]

C(=NC1CCCCC1)=NC1CCCCC1
active: [2] 2.45 µM and 4.86 µM
inactive: [1] | [3] | [4] | [5] | [6] | [7]

O=C(Nc1ccccc1)Nc1cnns1
inactive: [1] | [2] | [4] | [5] | [6] | [7]

O=S(=O)(Cl)c1ccccc1
inactive: [2] | [4] | [6] | [7]
